High-throughput results deposited in PubChem by National Center for Advancing Translational Sciences (NCATS).
D1 antagonist = human D1 dopamine receptor antagonism | P21728 | HEK293 TREx D1 cells, calcium flux, dopamine EC80; hits give low values | activity change, negative = inhibition, % at 10 µM | 3.2% of 360,000 active | AID 504652; in the data active = activity change below about -30%; also: % is scaled to controls: 0 for no effect and ±100 for the full control effect
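Allosteric or orthosteric antagonism assessed as attenuation of the calcium response to EC80 dopamine, added 180 s after compound, in induced HEK293 Trex D1 cells loaded with no-wash calcium dye.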
TRHR PAM = TRH receptor (human) allosteric enhancement | P34981 | TRHR cells, fluo-8 calcium fluorescence, EC20 TRH enhancement | enhancement, % at 2 µM | 0.66% of 360,000 active | AID 493056; in the data active = enhancement above about 30%; also: 0% is about no effect
Target sequence (P34981 whole entry, looked up): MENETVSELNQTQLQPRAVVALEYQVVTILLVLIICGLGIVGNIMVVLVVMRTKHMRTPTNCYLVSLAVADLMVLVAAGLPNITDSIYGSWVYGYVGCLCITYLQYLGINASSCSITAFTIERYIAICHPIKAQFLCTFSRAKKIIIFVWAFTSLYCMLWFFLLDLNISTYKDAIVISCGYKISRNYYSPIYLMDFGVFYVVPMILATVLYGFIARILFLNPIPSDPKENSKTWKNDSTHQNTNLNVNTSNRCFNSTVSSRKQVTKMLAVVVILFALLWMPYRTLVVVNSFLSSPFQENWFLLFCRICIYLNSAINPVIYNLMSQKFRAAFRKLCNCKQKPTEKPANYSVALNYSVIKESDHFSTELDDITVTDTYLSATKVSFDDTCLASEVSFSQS
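Enhancer read-out: after compound pinning and an initial kinetic agonist-mode read, an EC20 of TRH (10 nM final) was injected and fluo-8 calcium signal (Ex 480/Em 530) followed at 1 s/cycle for 100 cycles in TRHR-expressing cells.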
D1 PAM = human D1 dopamine receptor positive modulation. P21728. HEK293 TREx D1 cells, calcium flux, dopamine EC20 potentiation. potentiation, % at 10 µM. 0.036% of 360,000 active; in the data active = potentiation above about 30%; also: 0% is about no effect
D1 ag = human D1 receptor agonism. HEK293 T-REx D1 cells, calcium flux, agonist mode. activation, % at 2 µM. 1% of 360,000 active; also: 0% is about no effect
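Tetracycline-induced HEK293 TREx D1 cells, force-coupled to calcium signalling, were dye-loaded with a no-wash calcium kit. Compound was pin-added after a 10 s baseline. Fluorescence was read kinetically at 1 cycle/s for 180 s, with calcium rises flagged as agonism.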
TRHR agonist = agonists of human TRH receptor | 0.18% of 360,000 active | P34981 | AID 493084 | activation, % at 2 µM | TRHR cells, calcium flux fluo-8, FDSS agonist mode; also: 0% is about no effect
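TRHR-expressing cells, plated overnight in medium with 10% serum, were loaded with fluo-8 calcium dye at room temperature. After a 10 s baseline, library compound was pin-added and calcium release was recorded kinetically (ex 480/em 530) as agonist response.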
The depositor's hits bear a star; . = no result shown. Sampled rows, rich in hits. Any-hit rate of the full collection: about 4.6%. Rule as the data show it, unless noted: active = activation above about 30%; inactive = the rest.

SMILES	D1 antagonist	TRHR PAM	D1 PAM	D1 ag	TRHR agonist
O=C(NCCc1ccccc1)c1ccccc1F	-36.1*	-2.1	-5.5	4.4	0.3
Cc1nnc(SCCn2c(N3CCC(C)CC3)nc3c2c(=O)[nH]c(=O)n3C)s1	-60.0*	9.8	-9.2	1.3	-0.5
O=[N+]([O-])c1ccc(N/N=C/c2ccc(O)c(O)c2O)c(S(=O)(=O)N2CCOCC2)c1	-0.7	3.6	10.2	6.2	0.5
COc1ccc(NC(=S)N(Cc2ccc(C)cc2)Cc2ccccn2)cc1	-30.6*	2.7	-3.0	0.5	-0.5
O=C(O)c1ccccc1-c1ccc(/C=C/c2cc(C(F)(F)F)[nH]c(=O)n2)o1	-14.6	-3.5	0.5	145.6*	32.9*
COc1ccc(-[n+]2c(C)cc(/C=C3\Sc4ccccc4N3C)cc2C)cc1	27.4	66.2*	5.9	78.1*	73.3*
C=CCN1C(=O)c2ccc(C(=O)N(CC)CC(=O)Nc3c(F)cccc3F)cc2C1=O	7.6	4.2	-5.0	5.3	-0.2
CCOc1cc(CNCCSc2nnnn2-c2ccccc2)ccc1OC	-10.6	-1.8	-0.8	30.0*	1.1
CC(C)c1nccn1CCC(=O)O	-43.6*	-22.9	-28.2	2.5	0.3
Cc1ccc(NC(=O)COc2ccc(C(=O)c3ccccc3)cc2)c(O)c1	-30.4*	-5.5	-10.1	11.4	-0.5
CC1CCCC(NC(=O)COC(=O)COc2ccc(Cl)cc2)C1C (configuration not stated)	-9.9	-3.9	-0.5	2.3	-0.2
CC(C)C(NC(=O)OCc1ccccc1)C(=O)NC(Cc1ccc(O)cc1)C(=O)O (configuration not stated)	0.4	-1.2	5.5	4.2	-0.3
N#Cc1ccc(OCC(=O)N2CCN(C(=O)c3ccco3)CC2)cc1	-35.0*	-0.2	2.7	1.6	0.3
C/C(=N\NC(=O)c1c(C)nc2ccccn12)c1ccc(O)cc1O	-23.8	40.3*	-5.9	2.3	3.0
COc1cccc(NC(=S)N(CCCN2CCC(C)CC2)Cc2cccs2)c1	-7.4	30.3*	0.1	4.4	0.0
COc1ccc(NC(=O)Nc2ccc(C(=O)N3CCOCC3)cc2)cc1OC	3.8	-1.0	5.7	1.9	0.8
Cc1ccc(Cl)c(N/C=C/C(=O)c2ccccc2)c1	2.3	-2.5	-1.1	6.9	0.8
O=C(COC(=O)Cc1ccc(Cl)cc1)NCc1ccc2c(c1)OCO2	-3.9	-12.0	-6.5	9.8	-0.2
N#Cc1c(SCc2ccccc2)sc(C(=O)c2ccccc2)c1N	-49.1*	-20.5	-6.2	-0.6	-0.4
COc1ccc(N2C(=O)NC3CC2(C)Oc2ccccc23)cc1 (configuration not stated)	-39.0*	-4.1	-6.6	0.3	0.5
CC1CCCCN1CCCNC(=O)c1cc(Sc2cccc(Cl)c2)nc2ccccc12 (configuration not stated)	-41.9*	-2.8	-1.1	19.1	0.5
N#Cc1ccc(C(=O)NCC(=O)OC(C(=O)Nc2cc(C(F)(F)F)ccc2Cl)c2ccccc2)cc1 (configuration not stated)	13.6	-3.0	-1.9	7.7	1.4
O=C(C1CCN(S(=O)(=O)c2cccc3cccnc23)CC1)N1CCCC1	-1.5	-5.9	-6.5	1.3	-0.2
CCOc1ccc(OCCNCc2ccc(OC(C)C(=O)N(C)C)c(OCC)c2)cc1 (configuration not stated)	10.4	12.2	-1.6	56.5*	-0.2
COc1ccc2c(c1)CCc1c(C(=O)Nc3c(C)nn(Cc4ccc(Cl)cc4)c3C)noc1-2	-20.8	20.4	-1.9	6.3	-1.3
SMILES	D1 antagonist	TRHR PAM	D1 PAM	D1 ag	TRHR agonist
O=C(NCc1ccc(F)cc1)C1CCN(S(=O)(=O)c2ccc(Br)s2)CC1	-30.5*	-5.0	-5.5	0.0	0.2
Cc1oc(C)c(C(=O)Nc2ccc(CC(=O)O)cc2)c1C(=O)Nc1ccc(CC(=O)O)cc1	6.8	5.8	-2.8	-0.2	0.6
CC(C)CN(CC(C)C)S(=O)(=O)N1CCC(C(=O)NCc2ccc(F)cc2)CC1	-67.3*	13.6	-9.4	27.6	-0.7
Cc1nc2cccnc2n1C1CCN(S(=O)(=O)c2ccc(C(C)C)cc2)CC1	0.1	0.7	0.0	38.6*	-1.4
COc1ccc(CNC(=O)c2cnc(N3CCCC3)nc2C)cc1	-43.8*	-1.9	0.9	-1.0	0.4
CC(=O)c1cc(-c2ccc(F)cc2)n(CCC(=O)NC2CCCCC2)c1C	2.2	0.7	-5.5	1.0	-0.8
O=C(NC1CC(=O)N(c2ccccc2)C1)C1CCCCC1 (configuration not stated)	.	22.6	-2.6	0.3	0.2
CNC(=S)N(CCO)Cc1cc2cc3c(cc2[nH]c1=O)OCCO3	13.9	9.8	-1.2	3.0	-0.2
Cc1ccc(S(=O)(=O)c2cn(CC(=O)Nc3ccccc3)c3cc4c(cc3c2=O)OCO4)cc1	-8.3	-7.2	2.6	1.9	2.0
O=C(CCc1[nH]c2ccccc2c1Sc1ccccc1)NCCO	5.6	0.4	-6.6	47.6*	-1.0
O=C(CCc1ccccc1)NCCC1=CCCCC1	-32.9*	7.0	13.7	1.7	-0.5
O=S(=O)(c1cccc(F)c1)N1CCc2sccc2C1c1ccc(OC(F)(F)F)cc1 (configuration not stated)	-40.8*	-2.7	-0.8	26.7	5.6
CC1CN(C(=O)N2CCC(C(=O)NCCCc3ccccc3)CC2)c2ccccc2O1 (configuration not stated)	8.1	-0.9	-4.2	4.9	-0.2
CCC(CO)Oc1cc(NC(=O)c2ccccc2)c2ncn(C(C)C)c2c1 (configuration not stated)	-6.6	-5.4	-1.5	0.7	-0.1
NC(=O)CSCc1nc2ccccc2s1	11.9	36.6*	-1.1	4.1	1.5
NC(=S)Nc1ccc(Oc2ccc(NC(N)=S)cc2)cc1	-30.3*	8.6	-1.8	1.4	-0.2
CN(C)CCCOc1ccc2c(c1)Sc1ccccc1CC2=O	-60.1*	5.5	-5.7	78.9*	-0.7
Cc1ccc(C(=O)NC2CC3CCCC(C2)N3Cc2ccccc2)cc1 (configuration not stated)	-83.9*	10.2	-8.8	-0.6	-0.5
CCOCCc1nnc(NC(=O)C(=O)c2cc(C)n(-c3ccc(Cl)cc3)c2C)s1	2.7	-1.3	3.1	4.4	0.7
Cc1ccc2c(c1)c1c(c(=O)n(-c3cccc(Cl)c3)c(=O)n1CC(=O)c1ccc(Cl)cc1)n2C	-0.8	4.7	0.1	6.7	-0.6
CC1(C(=O)Nc2ncc(Cc3ccc(Br)cc3)s2)Cc2ccccc2C(=O)O1 (configuration not stated)	51.7	11.8	1.9	11.1	1.6
COc1ccc(-c2nc(NC(=O)Cn3cnnn3)sc2C)cc1	-9.3	-8.7	-7.0	0.8	0.7
N#Cc1nc(-c2ccco2)oc1NCc1ccccc1Cl	0.1	-1.0	-5.0	-0.2	0.0
